Assay results: PubChem BioAssay (NCATS)
Records with an inconclusive call do not appear. The source made the active and inactive calls. The call rests on the fitted dose curve; in most records, active means well fitted curve in the direction sought with a large enough effect; inconclusive means small, poorly fitted or top-dose-only effect, or another doubt; inactive means no such curve, though single readings can be large; an effect the other way counts as inactive or inconclusive. Starred links: 1 amine or outer side, 2 acyl side, 3 side chain; linkers in the order of their positions; H or OH if unused. Positions of bridges follow the written chain, without caps; N, C: chain ends. Non-standard residues stand in square brackets, D forms with d. Residues, ends and D or L forms follow the SMILES beside them. Chains are numbered I, II in the order given. Actinocin(9to1) = Cc1c2oc3c(C)ccc(C(=O)[*:1])c3nc-2c(C(=O)[*:2])c(N)c1=O; NMeV = CN[CH](C(=O)O)C(C)C; Sar = CNCC(=O)O

Legend:
[1] = BET inhibitor-based combinations targeting novel dependencies in MECOM-rearranged (r) AML: OCI-AML3 cell line (AID 2202232); details: Potency: OCI-AML3 viability; further: nearly all actives have a fitted effect of over 35% in size
How it was run: (§1)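 Each compound was tested at eleven concentrations on cells seeded at 500/well. After two days' incubation, ATP-based luminescence reported viability; responses relative to DMSO and blank wells yielded AUC and cell-line-centred Z-AUC.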

[2] = BET inhibitor-based combinations targeting novel dependencies in MECOM-rearranged (r) AML: MV-4-11 cell line (AID 2202233); further: nearly all actives have a fitted effect of over 45% in size
How it was run: (§2)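 First, 500 cells per well were seeded; next, drugs were pinned as 11-point doses; then plates sat 48 hr in the incubator; finally CellTiter-Glo was added and luminescence read, with AUC and Z-AUC computed.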

[3] = BET inhibitor-based combinations targeting novel dependencies in MECOM-rearranged (r) AML: HNT-34 cell line (AID 2202234); further: nearly all actives have a fitted effect of over 35% in size
How it was run: as §2

[4] = BET inhibitor-based combinations targeting novel dependencies in MECOM-rearranged (r) AML: UCSD-AML1 cell line (AID 2202235); further: nearly all actives have a fitted effect of over 40% in size
How it was run: as §2

[5] = BET inhibitor-based combinations targeting novel dependencies in MECOM-rearranged (r) AML: AML-191 cell line (AID 2202236; further: nearly all actives have a fitted effect of over 35% in size)
How it was run: as §1

[6] = BET inhibitor-based combinations targeting novel dependencies in MECOM-rearranged (r) AML: AML-194 cell line (AID 2202237; further: nearly all actives have a fitted effect of over 40% in size)
How it was run: as §1
Potency means the concentration at half of the fitted maximal effect.

| Compound | Potency [1] | Potency [2] | Potency [3] | Potency [4] | Potency [5] | Potency [6] |
| --- | --- | --- | --- | --- | --- | --- |
| C=CC(=O)Nc1cc2c(Nc3ccc(F)c(Cl)c3)ncnc2cc1C#CC(C)(C)N1CCN(C)CC1 | 2.63 µM (active) | 0.742 µM (active) | 3.72 µM (active) | 4.17 µM (active) | 4.68 µM (active) | 4.68 µM (active) |
| CC(C)n1c(/C=C/[C@H](O)C[C@H](O)CC(=O)O)c(-c2ccc(F)cc2)c2ccccc21 | 3.32 µM (active) | 11.8 µM (active) | 8.33 µM (active) | 11.8 µM (active) |  |  |
| CC(C)c1cnn2c(NCc3ccccc3)cc(NCCCCCCN)nc12 | 23.5 µM (active) | 18.6 µM (active) |  |  |  |  |
| Nc1ncn([C@H]2C[C@H](O)[C@@H](CO)O2)c(=O)n1 | 0.417 µM (active) | 0.332 µM (active) |  |  |  |  |
| Cc1ncc(NC(=O)c2cccc(C(F)(F)F)c2)cc1-c1cnc(OC2CCOCC2)c(N2CCOCC2)c1 | 0.0833 µM (active) | 16.6 µM (active) | 6.61 µM (active) | 8.33 µM (active) | 11.8 µM (active) |  |
| Cc1c2oc3c(C)ccc(C(=O)NC4C(=O)NC(C(C)C)C(=O)N5CCCC5C(=O)N(C)CC(=O)N(C)C(C(C)C)C(=O)OC4C)c3nc-2c(C(=O)NC2C(=O)NC(C(C)C)C(=O)N3CCCC3C(=O)N(C)CC(=O)N(C)C(C(C)C)C(=O)OC2C)c(N)c1=O (centres undefined) (I: TVP[Sar][NMeV] / II: TVP[Sar][NMeV]; ester I:1-I:C, II:1-II:C; linker I:N-II:N via Actinocin(9to1); configuration not given here) | 0.0032 µM (active) | 0.0014 µM (active) | 0.0057 µM (active) | 0.0032 µM (active) | 0.0102 µM (active) | 0.0115 µM (active) |
| CC(C)C(N)C(=O)OCC(CO)OCn1cnc2c(=O)[nH]c(N)nc21 (centres undefined) | inactive | inactive | inactive | inactive | inactive |  |
| Cc1cc(OCCCc2c3n(c4c(-c5c(C)nn(C)c5C)c(Cl)ccc24)[C@H](C)CN(c2cn(C)c4ccc(C(=O)O)cc24)C3=O)cc(C)c1Cl | 2.63 µM (active) | 0.468 µM (active) | 2.95 µM (active) | 20.9 µM (active) | 20.9 µM (active) | 14.8 µM (active) |
| COc1cc(C(C)C)c2c(c1)S(=O)(=O)N(COc1cc(=O)n3cccc(OCCN4CCCCC4)c3n1)C2=O | 23.5 µM (active) | 23.5 µM (active) | 20.9 µM (active) | 26.3 µM (active) | 29.5 µM (active) | 23.5 µM (active) |
| CN(C)CCCOc1ccc(-c2ccc3ncc4c(c3c2)n(C2CCOCC2)c(=O)n4C)cn1 | 7.23 µM (active) | 4.07 µM (active) | 2.57 µM (active) |  |  |  |
| N#Cc1ccc(Cn2cncc2CN2CCN(c3cccc(Cl)c3)C(=O)C2)cc1 | 2.95 µM (active) | 7.42 µM (active) | 1.66 µM (active) | 3.72 µM (active) |  |  |
| CC(C)(O)C1CCC(Nc2ccc3ncc(-c4cccc(C(F)(F)F)c4)n3n2)CC1 (centres undefined) | 11.8 µM (active) | 3.32 µM (active) | 6.61 µM (active) | 6.61 µM (active) | 5.9 µM (active) |  |
